# Test results reported in PubChem BioAssay (NCATS).
# Records with an inconclusive call do not appear. Where a call stands in place of a potency, no number is given. Activity calls are given as the source filed them. Unless noted, the call rests on the fitted dose curve; in most records, active means well fitted curve in the direction sought with a large enough effect; inconclusive means small, poorly fitted or top-dose-only effect, or another doubt; inactive means no such curve, though single readings can be large; an effect the other way counts as inactive or inconclusive.
# How the values were obtained:
# [1] = P-glycoprotein substrates identified in KB-3-1 adenocarcinoma cell line, qHTS therapeutic library screen (AID 1346986); further: nearly all actives have a fitted effect of over 60% in size;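 further: potency means the concentration at half of the fitted maximal effect; potency is for cytotoxicity meaning loss of cell viability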
# Method in brief: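 72 h cell-killing screen, 500 cells/well, CellTiter-Glo luminescence. Paired lines KB-3-1/KB-8-5-11; P-gp dependence checked by tariquidar co-treatment and HEK-293 MDR-19 versus empty-vector cells.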
# [2] = Primary qHTS for inhibitors of nuclear receptor binding SET domain protein 2 (NSD2) in an isogenic RCH-ACV NSD2 p.E1099K mutant (9B) (AID 1645876); further: nearly all actives have a fitted effect of over 70% in size; further: potency means the concentration at half of the fitted maximal effect
# [3] = Primary qHTS for inhibitors of nuclear receptor binding SET domain protein 2 (NSD2) in an RCH-ACV wild type WT cells (2C) (AID 1645877); further: nearly all actives have a fitted effect of over 70% in size; further: potency means the concentration at half of the fitted maximal effect
# [4] = target: Glutathione peroxidase 1 (Homo sapiens) (UniProt P07203); experiment: Primary qHTS Assay for Inhibitors of Recombinant Selenoprotein Glutathione Peroxidase 1 (GPX1) (AID 1845191); further: nearly all actives have a fitted effect of over 65% in size
# Glutathione peroxidase 1 (Homo sapiens), sequence (P07203 whole entry, looked up): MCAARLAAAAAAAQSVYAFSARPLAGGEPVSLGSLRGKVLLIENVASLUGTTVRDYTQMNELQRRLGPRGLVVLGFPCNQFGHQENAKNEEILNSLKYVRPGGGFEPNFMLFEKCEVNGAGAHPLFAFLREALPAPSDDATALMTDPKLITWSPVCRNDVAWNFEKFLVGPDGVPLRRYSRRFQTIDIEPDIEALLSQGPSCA
# Method in brief: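 GPX1 10 nM, GR 100 nM, GSH 1 mM, NADPH 0.5 mM, CHP 0.5 mM (final). 30-min cpd preincubation, RT. Ex340/Em450 read t=0, t=15 min.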
# [5] = tested on: Zika virus NS2B-NS3 protease; experiment: Primary screen GU AMC qHTS for Zika virus inhibitors (AID 1347154); further: nearly all actives have a fitted effect of over 70% in size
# Method in brief: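 Unlinked Zika NS2B hydrophilic domain/NS3 protease domain noncovalent complex (25 nM final) in 10 mM Tris-HCl pH 8.0, 0.01% Tween 20, with AMC peptide substrate. Fluorescence (ex 340, em 450 nm) change over 15 min, room temperature; percent inhibition fitted to 4-parameter Hill equation.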
# [6] = qHTS to identify inhibitors of the type 1 interferon - major histocompatibility complex class I in skeletal muscle: primary screen against the NCATS Mechanism Interrogation Plate v5.0 (MIPE) Libary (AID 1347411); further: potency means the concentration at half of the fitted maximal effect; nearly all actives have a fitted effect of over 65% in size
# Method in brief: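 Seed engineered human myoblasts (HLA-B HiBit) in medium without dexamethasone containing 4 ng/ml IFN-beta; after 1 hr add compound titrations (top 46 uM final). Incubate 24 hrs at 37 C, lyse 10 min with HiBiT reagent, read luminescence.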
# [7] = qHTS drug screen for cell cycle checkpoint inhibitors in PARPi-resistant BRCA-mutant ovarian cancer cell lines. (AID 1963452; calls by dose curve; further: potency means the concentration at half of the fitted maximal effect); settings: PEO1/OlaR viability, CellTiter-Glo luminescence, 96 h; for Z-AUC: stronger effect = lower value
# Method in brief: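 PEO1, PEO4 and PEO1/OlaR ovarian cancer cells, 600 per well, exposed 96 h at 37C to a dilution series. Viability read by CellTiter-Glo luminescence, normalized to DMSO and empty wells; activity summarized as Z-AUC.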
# [8] = target: Calcium and integrin-binding protein 1 (Homo sapiens) (UniProt Q99828); experiment: Primary qHTS for Identification of Calcium Integrin Binding Protein 1 (CIB1) Competitor (AID 1508620);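 further: GST tagged CIB1 binding a fluorescein labelled alphaIIb integrin peptide tracer; top concentration of the series differs between compounds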
# Calcium and integrin-binding protein 1 (Homo sapiens), sequence (Q99828 whole entry, looked up): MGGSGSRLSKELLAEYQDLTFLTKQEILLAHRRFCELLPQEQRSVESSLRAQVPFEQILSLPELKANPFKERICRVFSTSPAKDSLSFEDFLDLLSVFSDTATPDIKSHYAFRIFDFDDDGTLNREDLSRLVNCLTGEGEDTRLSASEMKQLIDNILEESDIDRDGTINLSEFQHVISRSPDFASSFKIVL
# Method in brief: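 Fluorescence polarization competition: CIB1-GST (1 uM final) preincubated with compound 15 min at room temperature, then FITC-labeled alphaIIb peptide (100 nM final) added for another 15 min. Polarization read at Ex 480/Em 540.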
# [9] = P-glycoprotein substrates identified in KB-8-5-11 adenocarcinoma cell line, qHTS therapeutic library screen (AID 1346987); further: nearly all actives have a fitted effect of over 65% in size; further: potency means the concentration at half of the fitted maximal effect
# Method in brief: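 Luminescence from CellTiter-Glo, read 5 min after addition, quantified survival of KB-8-5-11 (P-gp-overexpressing) cells exposed to compounds for 72 h. AC50 was derived from concentration-response curves.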
# [10] = target: Cytochrome P450 3A4 (Homo sapiens) (UniProt P08684); experiment: qHTS Assay for Activators of Cytochrome P450 3A4 (AID 885); further: nearly all actives have a fitted effect of over 65% in size
# Cytochrome P450 3A4 (Homo sapiens), sequence (P08684 whole entry, looked up): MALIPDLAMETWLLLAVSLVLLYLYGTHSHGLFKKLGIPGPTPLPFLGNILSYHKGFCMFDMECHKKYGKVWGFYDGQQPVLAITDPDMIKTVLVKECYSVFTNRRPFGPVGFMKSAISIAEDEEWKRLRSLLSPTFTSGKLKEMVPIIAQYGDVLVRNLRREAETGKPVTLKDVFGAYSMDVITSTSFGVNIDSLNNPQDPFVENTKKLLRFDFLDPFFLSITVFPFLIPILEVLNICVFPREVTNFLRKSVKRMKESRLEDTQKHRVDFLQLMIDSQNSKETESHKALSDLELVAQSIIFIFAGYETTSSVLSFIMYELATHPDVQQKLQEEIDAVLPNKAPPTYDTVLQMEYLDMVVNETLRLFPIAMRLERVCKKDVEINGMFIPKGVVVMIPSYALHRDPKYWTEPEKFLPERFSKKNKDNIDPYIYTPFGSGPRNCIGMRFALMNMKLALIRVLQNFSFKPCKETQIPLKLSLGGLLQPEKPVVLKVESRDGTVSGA
# Method in brief: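 Activators are scored by enhanced luminescence from CYP3A4 conversion of luciferin-PPXE (25uM, equal to KM) to luciferin, after 60 min at RT with an NADPH-regenerating system.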
# [11] = Confirmation and Secondary Assay for Modulators of Hemoglobin Beta Chain Splicing at IVS2 654 locus (AID 910);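 further: per-well total GFP intensity by laser scanning cytometry after 2-day treatment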
# Method in brief: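 HeLa cells stably carrying EGFP interrupted by mutant beta-globin IVS2-654 intron (CMV-driven) were treated with compound for 2 days at 37C; corrected splicing was scored as total peak GFP intensity per well (488 nm excitation, 500-520 nm emission).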
# [12] = Confirmation and Secondary Assay for Modulators of Hemoglobin Beta Chain Splicing at IVS2 705 locus (AID 930);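 further: HeLa cells stably expressing the EGFP-705 splicing reporter; GFP fluorescence per well restored by corrected splicing of the IVS2-705 intron in EGFP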
# Method in brief: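 Splice-correction reporter: EGFP cDNA split by beta-globin intron 2 bearing the 705 mutation, stably in HeLa. Compound incubation 2 days, 37C; fluorescent objects 5-250 µm summed per well.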
# [13] = qHTS Assay for Lipid Storage Modulators (AID 1519; calls by dose curve); settings: Drosophila S3 cells, BODIPY lipid droplet/cell ratio, laser cytometry, cells loaded with oleic acid
# Method in brief: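 Cells seeded at 5,000 per well were treated with compounds over a concentration series and loaded with oleic acid (400 uM, as added). Lipid droplet fluorescence (488 nm excitation, 500-530 nm channel) was read by laser-scanning cytometry and normalized to 20 uM Triacsin C.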
# [14] = target: Ubiquitin carboxyl-terminal hydrolase 1 (Homo sapiens) (UniProt O94782); experiment: Inhibitors of USP1/UAF1: Pilot qHTS (AID 504865);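 further: rhodamine fluorescence freed from ubiquitin-rhodamine substrate followed over time; top concentration of the series differs between compounds; nearly all actives have a fitted effect of over 35% in size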
# Ubiquitin carboxyl-terminal hydrolase 1 (Homo sapiens), sequence (O94782 whole entry, looked up): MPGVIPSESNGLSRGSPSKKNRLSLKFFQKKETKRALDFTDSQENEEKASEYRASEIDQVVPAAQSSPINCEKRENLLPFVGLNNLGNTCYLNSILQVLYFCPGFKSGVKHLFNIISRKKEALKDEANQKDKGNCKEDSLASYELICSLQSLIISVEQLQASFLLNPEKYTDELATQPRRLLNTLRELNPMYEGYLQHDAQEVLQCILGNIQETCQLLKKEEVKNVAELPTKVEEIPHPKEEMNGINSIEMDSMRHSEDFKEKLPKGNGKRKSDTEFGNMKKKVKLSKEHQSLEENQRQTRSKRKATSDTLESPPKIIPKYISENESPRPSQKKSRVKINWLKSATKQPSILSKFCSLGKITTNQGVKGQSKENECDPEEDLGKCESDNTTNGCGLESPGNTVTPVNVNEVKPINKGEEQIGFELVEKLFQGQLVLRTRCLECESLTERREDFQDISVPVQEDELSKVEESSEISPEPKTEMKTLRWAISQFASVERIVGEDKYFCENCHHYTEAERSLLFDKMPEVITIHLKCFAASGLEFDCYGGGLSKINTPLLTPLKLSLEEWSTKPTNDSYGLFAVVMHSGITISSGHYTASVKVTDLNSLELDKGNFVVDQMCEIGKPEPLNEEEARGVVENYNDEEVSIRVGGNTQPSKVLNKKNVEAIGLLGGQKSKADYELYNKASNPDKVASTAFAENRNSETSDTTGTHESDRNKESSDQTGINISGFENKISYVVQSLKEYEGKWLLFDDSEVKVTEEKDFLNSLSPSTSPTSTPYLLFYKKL
# Method in brief: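 In 50mM HEPES pH 7.8 containing 0.5mM EDTA, 1mM TCEP, 0.1 mg/ml BSA and 0.01% Tween-20, 1nM USP1/UAF1 is exposed to compound for 15 min, then Ub-Rho (150nM final) is added and fluorescence is read over time.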
smiles,measurement,setting,value
CSc1cc2c(s1)c1cnn(Cc3ccccc3F)c(=O)c1n2C,Potency,[1],inactive
same,Potency,[2],inactive
same,Potency,[3],inactive
O=C(/C=C/c1nc2ccccc2[nH]1)c1c(-c2ccccc2)c2cc(Cl)ccc2[nH]c1=O,Potency,[1],7.31 µM (active)
same,Potency,[2],1.16 µM (active)
same,Potency,[3],1.03 µM (active)
same,Potency,[4],inactive
NC(=O)c1sc(-c2ccsc2)cc1N,Potency,[1],inactive
same,Potency,[5],inactive
same,Potency,[2],inactive
same,Potency,[3],inactive
same,Potency,[4],inactive
CC(C)n1cnc2c(NCc3cccc(C(F)(F)F)c3)ncnc21,Potency,[1],inactive
same,Potency,[4],inactive
COc1cc2c(cc1OC)/C(=C/c1ccc(O)cc1)C(=O)N2,Potency,[1],inactive
same,Potency,[4],inactive
O=C(NCCO)c1cc(C(=O)NCCO)cc(C(=O)NCCO)c1,Potency,[1],inactive
same,Potency,[2],inactive
same,Potency,[3],inactive
same,Potency,[4],inactive
COCc1c(-c2ccc(NC(=O)Nc3cc(C(F)(F)F)ccc3F)c(F)c2)c2c(N)ncnn2c1CN1CCOCC1,Potency,[1],16.4 µM (active)
same,Potency,[6],3.3 µM (active)
same,Potency,[4],inactive
same,Potency,[7],3.47 µM (active)
same,Z-AUC,[7]; measured here: PEO1 parental Z-AUC,-1.33
same,Z-AUC,[7]; measured here: PEO4 Z-AUC,-1.61
O=C1OC(/C=C/c2ccccc2)=NC/1=C\c1cccnc1,Potency,[1],inactive
same,Potency,[2],inactive
same,Potency,[3],inactive
same,Potency,[4],inactive
CC1=CC(=O)C(C(C)C)=CC1=O,Potency,[1],inactive
same,Potency,[2],14.6 µM (active)
same,Potency,[3],6.51 µM (active)
same,Potency,[4],inactive
O=C1CCc2cc(S(=O)(=O)Nc3ccc(F)c(Cl)c3)c(F)cc2N1,Potency,[1],inactive
same,outcome,[8],inactive
same,Potency,[2],inactive
same,Potency,[3],inactive
same,Potency,[4],inactive
CCCC(NC(=O)/C(C#N)=C/c1cccc(Br)n1)c1ccccc1 (stereo not given),Potency,[1],16.4 µM (active)
same,Potency,[2],2.91 µM (active)
same,Potency,[3],3.26 µM (active)
O=C1NC(=NCc2cccs2)S/C1=C/c1ccc2ncccc2c1,Potency,[1],4.11 µM (active)
same,Potency,[2],3.66 µM (active)
same,Potency,[3],2.91 µM (active)
same,Potency,[4],inactive
CC(N)C1CCC(C(=O)Nc2ccncc2)CC1 (stereo not given),Potency,[9],inactive
same,Potency,[2],inactive
same,Potency,[3],inactive
BrC1C(Br)C(Br)C(Br)C(Br)C1Br (stereo not given),Potency,[9],inactive
same,Potency,[2],inactive
same,Potency,[3],inactive
same,Potency,[4],inactive
CCN(CC)CCNC(=O)c1c(C)[nH]c(/C=C2\C(=O)Nc3ccc(Cl)cc32)c1C,Potency,[9],18.4 µM (active)
same,Potency,[2],2.59 µM (active)
same,Potency,[3],2.91 µM (active)
O=C1CCCC2=C1C(c1ncccc1Br)N=C(Nc1nc3ccccc3o1)N2 (stereo not given),Potency,[9],inactive
same,outcome,[8],inactive
same,Potency,[4],inactive
COc1cc(O)c2c(=O)c(O)c(-c3ccc(O)c(O)c3)oc2c1,Potency,[10],inactive
same,outcome,[11],inactive
same,outcome,[12],inactive
same,"activity change, negative = inhibition",[13]; at 57.5 µM (top of the series),4.09% (inactive)
same,max response,[13]; measured here: cell count channel max response,-9.74%
same,max response,[13]; measured here: lipid channel max response,-5.25%
same,Potency,[14],inactive
same,Potency,[9],inactive
same,Potency,[2],10.3 µM (active)
same,Potency,[3],14.6 µM (active)
same,Potency,[4],inactive
